65 molecules from the supplement of paper PMC10498489 can be followed below.

The campaign covered roughly 2,300 compounds. About 330 (14%) showed activity. The list is a sample of the results. Unmarked numbers belong to inactive results.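 How the source made its calls: active = median modified Z-score above 1.96; inactive = 1.96 or below.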

The experiment deals with HepG2 Srxn1-GFP reporter cells (+30 nM CDDO-Me). The experiment in a line: Srxn1-GFP intensity median modified Z-score relative to plate median; higher = stronger NRF2 / oxidative stress reporter activation, active = hit call of the paper. The note with it: 10 µM; exposure time: 24h. In a few lines: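 Each value is the replicate median of a per-plate modified Z-score for GFP intensity in HepG2 Srxn1-GFP BAC reporter cells. The cells (20,000 per well, 96-well plates, three replicate plates) received compound at 10 μM together with an NRF2 activator at 30 nM for 24 h, in ≤0.1% DMSO. Cytoplasmic GFP was quantified per cell from confocal images of formaldehyde-fixed, Hoechst-stained cells, leaving out images with fewer than 100 cells, and scaling used 1.4826 × median absolute deviation.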
With `CN(C)CC/C=C1/c2ccccc2COc2ccccc21` [euspeclibcmpd104], the “Srxn1-GFP intensity median modified Z-score” value was 1.4.

Consider `CC(=O)O[C@@H]1CC2C(C)(C)C(=O)C=C[C@]2(C)C2CC[C@@]3(C)[C@H](c4ccoc4)OC(=O)C4O[C@]43[C@@]21C` (stereo not given in full) [euspeclibcmpd1359], for which the “Srxn1-GFP intensity median modified Z-score” value is 23.9 (active).

On to `O=c1c(O)cccc2cc(O)c(O)c(O)c12` [euspeclibcmpd1723], for which the “Srxn1-GFP intensity median modified Z-score” value was -0.877.

As to `O=C(O)C1O[C@@H](Oc2cc3oc(-c4ccccc4)cc(=O)c3c(O)c2O)[C@H](O)[C@@H](O)[C@@H]1O` (stereo partly drawn) [euspeclibcmpd2123], the “Srxn1-GFP intensity median modified Z-score” value was -0.648.

Consider `CC1(C)O[C@@H]2CC3C4CC=C5CC(=O)C=C[C@]5(C)C4[C@@H](O)C[C@]3(C)[C@]2(C(=O)CO)O1` (stereo not given in full) [euspeclibcmpd859], for which the “Srxn1-GFP intensity median modified Z-score” value is -0.247.

As for `CC(=O)C1CCC2C3CC=C4CC(=O)CC[C@]4(C)C3CC[C@]12C` (stereo not given in full) [euspeclibcmpd251], the “Srxn1-GFP intensity median modified Z-score” value was 2.27 (active).

In the case of `O=c1c(-c2ccc(O)cc2)coc2cc(O)ccc12` [euspeclibcmpd2265], the “Srxn1-GFP intensity median modified Z-score” value is 0.00154.

Regarding `COC(=O)C[C@H]1C(C)(C)C(=O)C2CC3=C(CC[C@]4(C)C3=CC(=O)O[C@H]4c3ccoc3)[C@@]1(C)C2=O` [euspeclibcmpd1591], the “Srxn1-GFP intensity median modified Z-score” value was 0.352.

For the molecule `Cc1cc(-c2ccc(N=Nc3ccc4c(S(=O)(=O)O)cc(S(=O)(=O)O)c(N)c4c3O)c(C)c2)ccc1N=Nc1ccc2c(S(=O)(=O)O)cc(S(=O)(=O)O)c(N)c2c1O` [euspeclibcmpd2073], the “Srxn1-GFP intensity median modified Z-score” value was -1.03.

For the molecule `COCCn1c(SCC(=O)N(C)Cc2ccc(Cl)s2)nc2cc(Cl)ccc21`, the “Srxn1-GFP intensity median modified Z-score” value was 0.575.

Consider `CC1(C)O[C@@H]2CC3C4CC(F)=C5CC(=O)C=C[C@]5(C)[C@@]4(F)[C@@H](O)C[C@]3(C)[C@]2(C(=O)CO)O1` (stereo not given in full) [euspeclibcmpd129], for which the “Srxn1-GFP intensity median modified Z-score” value was 0.0501.

With `O=C(O[C@@H]1Cc2c(O)cc(O)cc2O[C@@H]1c1cc(O)c(O)c(O)c1-c1c([C@H]2Oc3cc(O)cc(O)c3C[C@H]2OC(=O)c2cc(O)c(O)c(O)c2)cc(O)c(O)c1O)c1cc(O)c(O)c(O)c1` [euspeclibcmpd2312], the “Srxn1-GFP intensity median modified Z-score” value is -0.214.

Regarding `C[C@@H]1CC[C@H]2C(C)(C)C3CC12CC[C@@]3(C)O` (stereo not given in full) [euspeclibcmpd1468], the “Srxn1-GFP intensity median modified Z-score” value was -0.304.

Turning to `CCCC[C@@H](CC)COC(=O)/C=C/c1ccc(OC)cc1` [euspeclibcmpd2186], the “Srxn1-GFP intensity median modified Z-score” value was 1.35.

In the case of `CC1=C(C(=O)O)N2C(=O)C(=NC(=O)C(N)C3CC=CCC3)C2SC1` (stereo not given) [euspeclibcmpd49], the “Srxn1-GFP intensity median modified Z-score” value is -0.299.

With `CC(=O)O[C@@]12CO[C@@H]1C[C@H](O)[C@@]1(C)C(=O)C(=O)C3C(C)[C@@H](OC(=O)[C@@H](O)[C@@H](NC(=O)OC(C)(C)C)c4ccccc4)C[C@@](O)([C@@H](OC(=O)c4ccccc4)C12)C3(C)C` (stereo partly drawn) [euspeclibcmpd1130], the “Srxn1-GFP intensity median modified Z-score” value was 1.49.

Regarding `CCOC(=O)C(CCc1ccccc1)NC(C)C(=O)N1Cc2ccccc2CC1C(=O)O` (stereo not given) [euspeclibcmpd521], the “Srxn1-GFP intensity median modified Z-score” value is 0.162.

Turning to `COc1cnc(=NS(=O)(=O)c2ccc(N)cc2)[nH]c1` [euspeclibcmpd408], the “Srxn1-GFP intensity median modified Z-score” value is -0.161.

Turning to `COc1cc([C@H]2Oc3cc(C4Oc5cc(O)cc(O)c5C(=O)C4O)ccc3O[C@@H]2CO)ccc1O` (stereo not given in full) [euspeclibcmpd2298], the “Srxn1-GFP intensity median modified Z-score” value is -0.00238.

As to `O=[N+]([O-])c1cccc2c[nH]nc12` [euspeclibcmpd1788], the “Srxn1-GFP intensity median modified Z-score” value was -0.00617.

On to `OCc1cc(O)c2c(O)c3c(O)cccc3c([C@@H]3O[C@H](CO)[C@@H](O)[C@H](O)[C@H]3O)c2c1` [euspeclibcmpd1140], for which the “Srxn1-GFP intensity median modified Z-score” value was -0.523.

Consider `O=C1OC2(c3ccc(O)cc3Oc3cc(O)ccc32)c2ccccc21` [euspeclibcmpd769], for which the “Srxn1-GFP intensity median modified Z-score” value was 2.16 (active).

For `O=c1c2c3c(sc2nc(SCc2ccc(Cl)c(Cl)c2)n1-c1ccccc1)CCCC3`, the “Srxn1-GFP intensity median modified Z-score” value is 1.55.

Turning to `CC(=CC(=O)OCCCCCCCCC(=O)O)C[C@@H]1OC[C@H](C[C@@H]2O[C@H]2[C@@H](C)[C@H](C)O)[C@@H](O)[C@H]1O` [euspeclibcmpd851], the “Srxn1-GFP intensity median modified Z-score” value is 0.838.

For `N=c1[nH]cnc(=Nc2ccc(Cl)cc2)[nH]1` [euspeclibcmpd2344], the “Srxn1-GFP intensity median modified Z-score” value was 0.164.

As to `CC1(C)CCC[C@]2(C)[C@H]3CC(=O)O[C@]3(C)CC[C@@H]12` [euspeclibcmpd1513], the “Srxn1-GFP intensity median modified Z-score” value was 11.6 (active).

`CCOC(=O)C(CCc1ccccc1)NC(C)C(=O)N1C(C(=O)O)CC2CCCCC21` (stereo not given) [euspeclibcmpd732]: the “Srxn1-GFP intensity median modified Z-score” value is 9.5 (active).

Consider `O=C(O)c1ccccc1C(=O)Nc1ccc(S(=O)(=O)N=c2[nH]ccs2)cc1` [euspeclibcmpd427], for which the “Srxn1-GFP intensity median modified Z-score” value was 0.584.

Regarding `OCCN1CCN(CCCN2c3ccccc3Sc3ccc(Cl)cc32)CC1` [euspeclibcmpd640], the “Srxn1-GFP intensity median modified Z-score” value is -1.43.

With `N#Cc1ccc(C(c2ccc(C#N)cc2)n2cncn2)cc1` [euspeclibcmpd693], the “Srxn1-GFP intensity median modified Z-score” value was -0.19.

Consider `OC[C@@H](O)[C@@H](O[C@@H]1O[C@H](CO)[C@@H](O)[C@H](O)[C@H]1O)[C@H](O)[C@@H](O)CO` [euspeclibcmpd2177], for which the “Srxn1-GFP intensity median modified Z-score” value was -0.452.

Turning to `Cc1ccc(Cl)c(Nc2ccccc2C(=O)O)c1Cl` [euspeclibcmpd2058], the “Srxn1-GFP intensity median modified Z-score” value was 0.0269.

`CC(C)COCC(CN(Cc1ccccc1)c1ccccc1)N1CCCC1` (stereo not given) [euspeclibcmpd972]: the “Srxn1-GFP intensity median modified Z-score” value was -0.387.

As to `COc1ccc(/C=C2/COc3ccc(Br)cc3C2=O)cc1O`, the “Srxn1-GFP intensity median modified Z-score” value was 1.17.

With `Cc1c(S(=O)(=O)O)oc2c1C(=O)C(=O)c1c-2ccc2c1CCCC2(C)C` [euspeclibcmpd2216], the “Srxn1-GFP intensity median modified Z-score” value was 0.

Consider `NC(Cc1cc(I)c(Oc2ccc(O)c(I)c2)c(I)c1)C(=O)O` (stereo not given) [euspeclibcmpd346], for which the “Srxn1-GFP intensity median modified Z-score” value is -0.0135.

`Nc1ccc(S(=O)(=O)N=c2ccc(Cl)n[nH]2)cc1` [euspeclibcmpd398]: the “Srxn1-GFP intensity median modified Z-score” value is -0.684.

For `N=C(N)N` [euspeclibcmpd2417], the “Srxn1-GFP intensity median modified Z-score” value is -0.496.

On to `O=c1c2cc(O)c(O)cc2oc2cc(O)c(C3O[C@H](CO)[C@@H](O)[C@H](O)[C@H]3O)c(O)c12` (stereo not given in full) [euspeclibcmpd1520], for which the “Srxn1-GFP intensity median modified Z-score” value was -0.904.

Take `C=CCOC(=O)C1=C(C)NC(C)=C(C(=O)OCC=C)C1/C=C/c1ccccc1`: the “Srxn1-GFP intensity median modified Z-score” value was 4.92 (active).

`Nc1ccc(S(=O)(=O)N=c2nccc[nH]2)cc1` [euspeclibcmpd274]: the “Srxn1-GFP intensity median modified Z-score” value is -0.479.

As for `Cc1cn[nH]c1` [euspeclibcmpd2215], the “Srxn1-GFP intensity median modified Z-score” value was -0.461.

Consider `COc1cc(NS(C)(=O)=O)ccc1N=c1c2ccccc2[nH]c2ccccc12` [euspeclibcmpd557], for which the “Srxn1-GFP intensity median modified Z-score” value is -1.65.

In the case of `Cc1cn[nH]c1` [euspeclibcmpd2196], the “Srxn1-GFP intensity median modified Z-score” value was 1.06.

Take `C[C@H]1[C@H]2CCC3C4CC=C5C[C@@H](N(C)C)CC[C@]5(C)C4CC[C@@]32CN1C` (stereo partly drawn) [euspeclibcmpd1801]: the “Srxn1-GFP intensity median modified Z-score” value was -0.317.

On to `CC(C)CCCC(C)C1CCC2C3CC[C@H]4C[C@@H](O)CC[C@]4(C)C3CC[C@]12C` (stereo not given in full) [euspeclibcmpd2135], for which the “Srxn1-GFP intensity median modified Z-score” value was 0.00623.

As to `COc1ccc(-c2ccc3cc(C(=O)O)ccc3c2)cc1C12CC3CC(CC(C3)C1)C2` [euspeclibcmpd491], the “Srxn1-GFP intensity median modified Z-score” value is 3.08 (active).

In the case of `COc1ccc2c(c1)C(=O)/C(=C\c1ccc(OC)c(O)c1)CO2`, the “Srxn1-GFP intensity median modified Z-score” value was 3.46 (active).

On to `CC(=O)O[C@H]1C[C@@H](OC(C)=O)C(C)(C)C2C[C@@H](OC(C)=O)[C@@]3(C)C4=CC(=O)O[C@@H](c5ccoc5)[C@]4(C)CCC3[C@]21C` (stereo not given in full) [euspeclibcmpd1532], for which the “Srxn1-GFP intensity median modified Z-score” value is 0.0053.

Take `CC(C)(C)O[C@H]1C[C@@H](O)C1`: the “Srxn1-GFP intensity median modified Z-score” value was 1.93.

Consider `CC(=O)N1CCN(c2ccc(OCC3CO[C@](Cn4ccnc4)(c4ccc(Cl)cc4Cl)O3)cc2)CC1` (stereo partly drawn) [euspeclibcmpd169], for which the “Srxn1-GFP intensity median modified Z-score” value was 0.674.

For the molecule `C/C=C/CC(C)C(O)C1C(=O)NC(CC)C(=O)N(C)CC(=O)N(C)C(CC(C)C)C(=O)NC(C(C)C)C(=O)N(C)C(CC(C)C)C(=O)NC(C)C(=O)NC(C)C(=O)N(C)C(CC(C)C)C(=O)N(C)C(CC(C)C)C(=O)N(C)C(C(C)C)C(=O)N1C` (stereo not given) [euspeclibcmpd445], the “Srxn1-GFP intensity median modified Z-score” value was 8.19 (active).

As for `O=S1(=O)CCC(N(C2CC2)S(=O)(=O)c2ccc(F)c(Cl)c2)C1` (stereo not given), the “Srxn1-GFP intensity median modified Z-score” value is 1.31.

Take `CCOC(=O)C(CCc1ccccc1)NC(C)C(=O)N1C(C(=O)O)C[C@@H]2CCC[C@@H]21` (stereo not given in full) [euspeclibcmpd722]: the “Srxn1-GFP intensity median modified Z-score” value was -0.468.

Consider `CN(C)CCCOc1nn(Cc2ccccc2)c2ccccc12` [euspeclibcmpd892], for which the “Srxn1-GFP intensity median modified Z-score” value was -0.182.

As to `CN(C)CCCN1c2ccccc2Sc2ccc(Cl)cc21` [euspeclibcmpd59], the “Srxn1-GFP intensity median modified Z-score” value is 0.609.

In the case of `CC(C)C(=O)C1C(=O)O[C@@H](c2ccoc2)[C@]2(C)C(O)[C@@H](O)[C@@]34OC5(C)OC67CC(C)(C(O)[C@]6(O)[C@@H](O)[C@]3(O5)C12)[C@H](CC(=O)O)[C@]74C` (stereo not given in full) [euspeclibcmpd1385], the “Srxn1-GFP intensity median modified Z-score” value was -0.12.

Take `CC1=C(/C=C/C(C)=C/C=C/C(C)=C/C=C/C=C(C)/C=C/C=C(C)/C=C/C2=C(C)CCCC2(C)C)C(C)(C)CCC1` [euspeclibcmpd256]: the “Srxn1-GFP intensity median modified Z-score” value is 1.65.

In the case of `O=c1c(O)cc2c(O)oc3c(=O)c(O)cc4c(O)oc1c2c43` [euspeclibcmpd1077], the “Srxn1-GFP intensity median modified Z-score” value is 0.204.

In the case of `C=C(NC(=O)C(C)=NC(=O)c1csc(C2=NC3c4csc(n4)C4NC(=O)c5csc(n5)C(C(C)(O)C(C)O)NC(=O)C5CSC(=N5)C(=CC)NC(=O)C(C(C)O)NC(=O)c5csc(n5)C3(CC2)NC(=O)C(C)NC(=O)/C(C)=N/C(=O)C(C)NC(=O)C(C(C)CC)NC2C=Cc3c(C(C)O)cc(nc3C2O)C(=O)OC4C)n1)C(N)=O` (stereo not given) [euspeclibcmpd703], the “Srxn1-GFP intensity median modified Z-score” value is 19.1 (active).

`S=c1ccss1` [euspeclibcmpd2055]: the “Srxn1-GFP intensity median modified Z-score” value was 7.86 (active).

In the case of `COC(=O)c1c(C)cc(OC(=O)c2c(C)cc(O)c(C=O)c2O)c(C)c1O` [euspeclibcmpd1556], the “Srxn1-GFP intensity median modified Z-score” value is 12.5 (active).

Regarding `CN1CCC(c2c3ccccc3cc(=O)c3sccc23)CC1` [euspeclibcmpd331], the “Srxn1-GFP intensity median modified Z-score” value was 0.863.

On to `CCCOc1ccc(C(=O)OCCN(CC)CC)cc1N` [euspeclibcmpd842], for which the “Srxn1-GFP intensity median modified Z-score” value was -0.601.

In the case of `Cc1cc(=NC(=O)C2C(=O)c3ccccc3S(=O)(=O)N2C)[nH]o1` (stereo not given) [euspeclibcmpd552], the “Srxn1-GFP intensity median modified Z-score” value was -0.344.
